About 7,900 targets were measured; listed, in parts, are those with a hit and a random draw of the rest. About 0.6% of all pairs of compound and target were hits. Values without a mark were called inactive.

UniProt Q00535, sequence (Q00535 whole entry, looked up): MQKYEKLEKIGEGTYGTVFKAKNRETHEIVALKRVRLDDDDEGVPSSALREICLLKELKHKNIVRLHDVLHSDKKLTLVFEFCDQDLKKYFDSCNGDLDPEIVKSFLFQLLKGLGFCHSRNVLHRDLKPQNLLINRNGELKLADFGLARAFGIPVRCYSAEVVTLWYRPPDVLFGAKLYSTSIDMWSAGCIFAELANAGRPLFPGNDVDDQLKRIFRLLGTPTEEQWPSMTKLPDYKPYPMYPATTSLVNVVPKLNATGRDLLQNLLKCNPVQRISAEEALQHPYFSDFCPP
UniProt P51790, sequence (P51790 whole entry, looked up): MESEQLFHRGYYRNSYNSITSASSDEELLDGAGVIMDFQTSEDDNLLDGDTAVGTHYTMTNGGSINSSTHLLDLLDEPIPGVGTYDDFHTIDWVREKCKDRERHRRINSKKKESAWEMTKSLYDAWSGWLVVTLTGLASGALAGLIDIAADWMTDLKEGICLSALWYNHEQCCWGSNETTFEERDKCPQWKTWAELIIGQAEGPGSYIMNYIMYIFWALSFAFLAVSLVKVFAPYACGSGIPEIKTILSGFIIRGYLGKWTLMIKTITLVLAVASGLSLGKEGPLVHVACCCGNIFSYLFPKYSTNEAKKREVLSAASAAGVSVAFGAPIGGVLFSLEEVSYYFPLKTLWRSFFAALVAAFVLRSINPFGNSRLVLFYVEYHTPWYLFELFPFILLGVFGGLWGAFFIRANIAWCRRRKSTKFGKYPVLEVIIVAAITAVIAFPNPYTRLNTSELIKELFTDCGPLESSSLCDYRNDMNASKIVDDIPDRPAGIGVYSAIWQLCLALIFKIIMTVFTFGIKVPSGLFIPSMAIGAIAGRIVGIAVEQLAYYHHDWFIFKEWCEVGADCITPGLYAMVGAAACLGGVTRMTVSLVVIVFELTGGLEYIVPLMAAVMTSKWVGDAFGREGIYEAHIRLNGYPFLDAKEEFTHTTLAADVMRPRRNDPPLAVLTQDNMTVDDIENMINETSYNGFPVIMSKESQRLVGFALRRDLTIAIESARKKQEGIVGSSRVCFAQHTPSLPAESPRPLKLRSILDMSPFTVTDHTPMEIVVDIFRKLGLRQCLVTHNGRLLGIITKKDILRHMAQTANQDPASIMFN
UniProt Q96RR4, sequence (Q96RR4 whole entry, looked up): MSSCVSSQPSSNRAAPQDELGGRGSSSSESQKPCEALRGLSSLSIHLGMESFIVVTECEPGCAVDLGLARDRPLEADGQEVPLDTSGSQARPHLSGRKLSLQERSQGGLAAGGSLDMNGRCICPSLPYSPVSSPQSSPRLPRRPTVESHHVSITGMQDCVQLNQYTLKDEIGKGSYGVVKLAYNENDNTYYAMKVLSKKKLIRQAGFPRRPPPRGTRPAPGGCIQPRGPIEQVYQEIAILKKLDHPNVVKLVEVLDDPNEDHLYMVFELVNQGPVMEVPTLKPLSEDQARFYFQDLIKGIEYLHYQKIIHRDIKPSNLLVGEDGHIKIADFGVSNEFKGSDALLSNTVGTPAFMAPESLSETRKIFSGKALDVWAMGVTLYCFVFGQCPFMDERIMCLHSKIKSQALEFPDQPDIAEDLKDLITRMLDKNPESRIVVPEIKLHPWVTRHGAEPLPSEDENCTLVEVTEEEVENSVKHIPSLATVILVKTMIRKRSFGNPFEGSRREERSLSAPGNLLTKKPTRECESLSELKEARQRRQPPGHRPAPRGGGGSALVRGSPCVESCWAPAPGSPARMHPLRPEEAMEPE
UniProt Q8IWV2, sequence (Q8IWV2 whole entry, looked up): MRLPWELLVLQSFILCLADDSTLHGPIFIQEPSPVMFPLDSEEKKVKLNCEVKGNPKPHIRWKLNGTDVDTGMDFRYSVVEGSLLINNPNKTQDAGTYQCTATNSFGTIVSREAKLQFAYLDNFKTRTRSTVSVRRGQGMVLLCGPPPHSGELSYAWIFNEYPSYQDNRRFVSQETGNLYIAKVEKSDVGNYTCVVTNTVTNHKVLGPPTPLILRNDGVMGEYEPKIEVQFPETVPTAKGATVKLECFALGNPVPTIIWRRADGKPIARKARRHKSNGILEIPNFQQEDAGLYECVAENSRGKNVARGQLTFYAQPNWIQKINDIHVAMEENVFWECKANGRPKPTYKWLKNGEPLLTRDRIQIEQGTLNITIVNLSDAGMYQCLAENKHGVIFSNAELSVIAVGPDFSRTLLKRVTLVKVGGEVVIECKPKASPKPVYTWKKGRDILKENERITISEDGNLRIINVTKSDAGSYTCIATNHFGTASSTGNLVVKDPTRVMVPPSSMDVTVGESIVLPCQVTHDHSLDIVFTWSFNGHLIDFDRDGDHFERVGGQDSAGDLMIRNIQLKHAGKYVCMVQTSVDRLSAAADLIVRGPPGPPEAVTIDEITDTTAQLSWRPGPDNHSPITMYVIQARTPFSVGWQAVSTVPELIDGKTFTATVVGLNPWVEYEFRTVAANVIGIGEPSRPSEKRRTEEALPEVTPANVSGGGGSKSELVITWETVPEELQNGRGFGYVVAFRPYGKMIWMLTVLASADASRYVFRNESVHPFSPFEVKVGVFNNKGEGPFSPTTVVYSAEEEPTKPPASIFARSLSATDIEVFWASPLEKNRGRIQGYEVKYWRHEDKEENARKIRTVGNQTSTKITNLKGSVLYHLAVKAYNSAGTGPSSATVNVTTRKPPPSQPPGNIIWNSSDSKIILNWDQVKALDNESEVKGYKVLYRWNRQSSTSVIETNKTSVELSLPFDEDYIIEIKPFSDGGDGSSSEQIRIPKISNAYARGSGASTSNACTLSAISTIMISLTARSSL
UniProt P21127, sequence (P21127 whole entry, looked up): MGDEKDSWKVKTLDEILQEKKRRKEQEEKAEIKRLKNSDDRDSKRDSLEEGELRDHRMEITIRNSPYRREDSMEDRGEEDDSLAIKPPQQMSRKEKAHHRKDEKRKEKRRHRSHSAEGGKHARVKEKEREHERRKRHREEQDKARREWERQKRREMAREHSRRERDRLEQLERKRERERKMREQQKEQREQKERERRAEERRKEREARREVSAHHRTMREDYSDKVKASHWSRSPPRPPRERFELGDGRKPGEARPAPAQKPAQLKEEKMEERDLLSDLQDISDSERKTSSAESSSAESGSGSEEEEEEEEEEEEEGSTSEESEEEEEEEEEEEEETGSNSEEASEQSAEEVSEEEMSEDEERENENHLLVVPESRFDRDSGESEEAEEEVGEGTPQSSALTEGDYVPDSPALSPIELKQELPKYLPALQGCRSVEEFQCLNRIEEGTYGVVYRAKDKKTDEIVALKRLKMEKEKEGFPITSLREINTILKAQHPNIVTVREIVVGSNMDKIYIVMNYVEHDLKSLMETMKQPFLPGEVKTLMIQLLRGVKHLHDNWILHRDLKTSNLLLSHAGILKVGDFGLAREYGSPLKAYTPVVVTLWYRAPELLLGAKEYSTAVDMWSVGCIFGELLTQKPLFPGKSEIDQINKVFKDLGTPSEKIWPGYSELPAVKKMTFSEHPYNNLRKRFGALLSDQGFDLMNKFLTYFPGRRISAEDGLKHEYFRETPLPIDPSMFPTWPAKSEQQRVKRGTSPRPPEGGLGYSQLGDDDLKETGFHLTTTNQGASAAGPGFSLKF
UniProt P48730, sequence (P48730 whole entry, looked up): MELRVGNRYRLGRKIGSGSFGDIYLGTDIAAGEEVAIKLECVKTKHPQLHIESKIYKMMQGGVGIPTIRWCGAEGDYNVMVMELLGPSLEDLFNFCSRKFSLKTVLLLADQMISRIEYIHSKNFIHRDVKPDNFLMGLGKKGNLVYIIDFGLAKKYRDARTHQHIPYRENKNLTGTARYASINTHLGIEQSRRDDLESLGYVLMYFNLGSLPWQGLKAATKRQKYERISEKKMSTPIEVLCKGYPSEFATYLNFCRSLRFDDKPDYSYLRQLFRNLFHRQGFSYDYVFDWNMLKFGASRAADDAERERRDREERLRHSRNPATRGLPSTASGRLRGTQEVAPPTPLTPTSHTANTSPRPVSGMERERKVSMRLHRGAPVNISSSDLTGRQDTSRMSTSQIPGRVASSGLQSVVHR
UniProt Q8N1A6, sequence (Q8N1A6 whole entry, looked up): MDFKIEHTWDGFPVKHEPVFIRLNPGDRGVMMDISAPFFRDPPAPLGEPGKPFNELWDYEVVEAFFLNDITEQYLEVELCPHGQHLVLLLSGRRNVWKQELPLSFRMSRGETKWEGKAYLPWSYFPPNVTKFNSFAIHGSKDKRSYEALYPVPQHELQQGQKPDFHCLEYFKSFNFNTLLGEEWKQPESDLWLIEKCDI
UniProt P55211, sequence (P55211 whole entry, looked up): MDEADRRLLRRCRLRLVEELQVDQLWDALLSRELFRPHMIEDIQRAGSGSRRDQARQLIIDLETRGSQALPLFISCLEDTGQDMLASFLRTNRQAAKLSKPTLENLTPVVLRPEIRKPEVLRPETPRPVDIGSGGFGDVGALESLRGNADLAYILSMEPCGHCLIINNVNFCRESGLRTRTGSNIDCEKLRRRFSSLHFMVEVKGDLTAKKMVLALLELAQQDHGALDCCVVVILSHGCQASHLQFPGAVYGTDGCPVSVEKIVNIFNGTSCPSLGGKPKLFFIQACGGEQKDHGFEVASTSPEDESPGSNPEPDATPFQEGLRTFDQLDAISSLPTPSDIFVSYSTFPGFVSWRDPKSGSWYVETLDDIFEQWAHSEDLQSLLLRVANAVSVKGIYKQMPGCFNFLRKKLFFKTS
UniProt P14854, sequence (P14854 whole entry, looked up): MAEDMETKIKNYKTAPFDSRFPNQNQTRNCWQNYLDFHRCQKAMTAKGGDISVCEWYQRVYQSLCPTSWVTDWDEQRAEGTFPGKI
UniProt P09497, sequence (P09497 whole entry, looked up): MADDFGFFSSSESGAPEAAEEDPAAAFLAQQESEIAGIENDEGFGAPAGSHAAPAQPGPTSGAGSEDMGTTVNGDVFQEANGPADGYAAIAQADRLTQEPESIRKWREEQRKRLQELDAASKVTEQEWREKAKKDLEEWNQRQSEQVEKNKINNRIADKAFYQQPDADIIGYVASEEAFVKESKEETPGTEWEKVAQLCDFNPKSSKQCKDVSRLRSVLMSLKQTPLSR
UniProt Q8NHZ8, sequence (Q8NHZ8 whole entry, looked up): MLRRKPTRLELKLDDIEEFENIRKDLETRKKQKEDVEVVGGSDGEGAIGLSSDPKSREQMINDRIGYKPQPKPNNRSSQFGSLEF

Compound in the assay: CCCCN(Cc1ccc(C(=O)NO)cc1)C(=O)Nc1ccccc1 [Nexturastat A]
Kind of assay: log2 fold change, soluble protein after heating vs DMSO (PISA); higher = thermal stabilisation; K562 cells, 10 uM, 30 min; active = over 0.2 and 3.5 SD of the protein, either way, in both replicates (recomputed). Put shortly:
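K562 cells (2×10^6 cells/mL) were treated with 10 μM compound for 30 min, and aliquots were heated for 3 min over 48°C-58°C. Pooled aliquots were extracted in PBS with 0.5% NP-40 at 4°C, and the supernatant after 21,000xg for 90 min was measured by TMTpro 16plex LC-MS/MS with channel sums equalised. Reported thermal stability, relative to control samples and from duplicates, is a log2 fold change.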
As for CDCA2 (UniProt Q69YH5), the log2 fold change was 0.638 (active).

As for COPS8 (UniProt Q99627), the log2 fold change is 0.126.

Turning to CASP9 (UniProt P55211), the log2 fold change is 0.045.

For CNOT4 isoform 6 (UniProt O95628), the log2 fold change was -0.122.

CNOT2 (UniProt Q9NZN8): the log2 fold change was 0.017.

With CCAR2 isoform 2 (UniProt Q8N163), the log2 fold change was 0.

COX6B1 (UniProt P14854): the log2 fold change was -0.001.

Regarding COPS3 (UniProt Q9UNS2), the log2 fold change is -0.02.

For the target CDAN1 (UniProt Q8IWY9), the log2 fold change was -0.192.

With CRTC2 (UniProt Q53ET0), the log2 fold change is -0.03.

COASY isoform 2 (UniProt Q13057): the log2 fold change is 0.021.

As for CDC26 (UniProt Q8NHZ8), the log2 fold change was 0.067.

With CPSF1 (UniProt Q10570), the log2 fold change was 0.453 (active).

On to CSNK2A2 (UniProt P19784), for which the log2 fold change is 0.004.

Turning to CLCN3 isoform 2 (UniProt P51790), the log2 fold change is -0.026.

With CAVIN1 (UniProt Q6NZI2), the log2 fold change is 0.186.

CBX5 (UniProt P45973): the log2 fold change was 0.027.

As to CAMK2G isoform 6 (UniProt Q13555), the log2 fold change was 0.094.

Regarding CNTN4 (UniProt Q8IWV2), the log2 fold change is 0.342.

Take CDK13 (UniProt Q14004): the log2 fold change is -0.212.

As for CDK9 isoform 2 (UniProt P50750), the log2 fold change is 0.155.

For the target CDKN2AIP (UniProt Q9NXV6), the log2 fold change was 0.052.

On to C1D (UniProt Q13901), for which the log2 fold change is -0.053.

Turning to COX5B (UniProt P10606), the log2 fold change is -0.043.

Take CLTB (UniProt P09497): the log2 fold change is -0.039.

Take CHD3 isoform 3 (UniProt Q12873): the log2 fold change was 0.056.

Regarding CELF2 isoform 3 (UniProt O95319), the log2 fold change was -0.025.

Regarding CSNK1D (UniProt P48730), the log2 fold change is 0.117.

Turning to CDK5 (UniProt Q00535), the log2 fold change was -0.002.

As for CASP2 (UniProt P42575), the log2 fold change is 0.004.

Take CLINT1 isoform 3 (UniProt Q14677): the log2 fold change is 0.122.

Take CAMKK2 (UniProt Q96RR4): the log2 fold change was 0.154.

In the case of CDK11B (UniProt P21127), the log2 fold change is 0.038.

Turning to C4orf33 (UniProt Q8N1A6), the log2 fold change is 0.018.

With CALCOCO2 isoform 4 (UniProt Q13137), the log2 fold change is 0.019.

Values taken from the supplement of paper PMC10849652.
